Assay results published in PubChem BioAssay (NCATS).
Records with an inconclusive call do not appear. Calls of active or inactive are those of the source. Calls follow the shape of the dose curve; as a rule, active = well fitted curve in the direction sought with a large enough effect; inconclusive = small, poorly fitted or top-dose-only effect, or another doubt; inactive = no such curve, though single readings can be large; an effect the other way counts as inactive or inconclusive.

Columns and labels:
[1] = qHTS of pediatric cancer cell lines to identify multiple opportunities for drug repurposing: Primary screen for control Hh wild type fibroblast cells (AID 1347106); details: Hh wild-type fibroblast viability, CellTiter-Glo luminescence, 48 h; series mostly up to 46 µM;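 also: a drop in luminescence marks cytotoxicity and a rise apparent proliferation; nearly all actives have a fitted effect of over 55% in size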
Summary of the method: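 Viability after 48 h compound treatment at 37C, 500-1,000 cells/well, read as ATP luminescence with CellTiter-Glo. Primary screens used 11-point (MIPE, 0.78 nM-46 µM) or 8-point (NPC, 0.59 nM-46 µM) final concentrations; follow-up screens used 11-point dilutions.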

[2] = qHTS of pediatric cancer cell lines to identify multiple opportunities for drug repurposing: Confirmatory screen for NB1643 cells (AID 1347109); details: NB1643 neuroblastoma cell viability; series mostly up to 45.9 µM; also: nearly all actives have a fitted effect of over 45% in size; also: potency is read from the fitted curve at half-maximal effect
Summary of the method: (§1)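 Cells (500-1,000/well) in growth media were settled 5 h at 37 degrees C, then given compounds for 48 h. Viability was read as CellTiter-Glo luminescence. Primary runs used MIPE at 11 points (0.78 nM-46 µM) and NPC at 8 points (0.59 nM-46 µM); follow-ups used 11 points.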

[3] = qHTS of pediatric cancer cell lines to identify multiple opportunities for drug repurposing: Confirmatory screen for SK-N-MC cells (AID 1347111); details: SK-N-MC cell viability; series mostly up to 45.9 µM;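 also: potency is read from the fitted curve at half-maximal effect; cells exposed to compound for 48 h before the readout; nearly all actives have a fitted effect of over 70% in size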
Summary of the method: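 Metabolically active cells were quantified by ATP-dependent luminescence (CellTiter-Glo, 15 min at room temperature) following 48 h treatment. Cells had been plated at 500-1,000 per well and settled for 5 h beforehand.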

[4] = qHTS of pediatric cancer cell lines to identify multiple opportunities for drug repurposing: Confirmatory screen for BT-12 cells (AID 1347112); details: BT-12 rhabdoid tumor cells, viability; series mostly up to 45.9 µM; also: nearly all actives have a fitted effect of over 55% in size; also: potency is read from the fitted curve at half-maximal effect
Summary of the method: as §1

[5] = qHTS of pediatric cancer cell lines to identify multiple opportunities for drug repurposing: Confirmatory screen for LAN-5 cells (AID 1347113); details: LAN-5 neuroblastoma cell viability; series mostly up to 45.9 µM; also: nearly all actives have a fitted effect of over 65% in size; also: potency is read from the fitted curve at half-maximal effect
Summary of the method: as §1

[6] = qHTS of pediatric cancer cell lines to identify multiple opportunities for drug repurposing: Confirmatory screen for DAOY cells (AID 1347114); details: DAOY medulloblastoma cells viability, cytotoxicity qHTS; series mostly up to 45.9 µM; also: potency is read from the fitted curve at half-maximal effect; nearly all actives have a fitted effect of over 65% in size
Summary of the method: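 Viability measured as metabolically active cells via CellTiter-Glo luminescence following 48 hours of compound exposure, 11-point dilutions in confirmatory testing. 500-1,000 cells/well plated 5 hours before dosing; controls were DMSO and 2.3 µM bortezomib.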

[7] = qHTS of pediatric cancer cell lines to identify multiple opportunities for drug repurposing: Primary screen for Rh30 cells (AID 1347107); details: Rh30 rhabdomyosarcoma viability, CellTiter-Glo luminescence, 48 h; series mostly up to 46 µM; also: potency is read from the fitted curve at half-maximal effect; nearly all actives have a fitted effect of over 75% in size
Summary of the method: as §1

[8] = qHTS of pediatric cancer cell lines to identify multiple opportunities for drug repurposing: Primary screen for Rh41 cells (AID 1347108); details: Rh41 rhabdomyosarcoma viability, CellTiter-Glo luminescence, 48 h; series mostly up to 46 µM; also: potency is read from the fitted curve at half-maximal effect; nearly all actives have a fitted effect of over 70% in size
Summary of the method: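 ATP-based luminescence (CellTiter-Glo) quantifies viability after a 48-hour exposure. Compounds are dosed across 8 or 11 final concentrations; DMSO and 2.3 µM bortezomib serve as controls.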

[9] = qHTS of pediatric cancer cell lines to identify multiple opportunities for drug repurposing: Confirmatory screen for A673 cells (AID 1347110); details: A673 Ewing sarcoma cell viability; series mostly up to 45.9 µM;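 also: potency is read from the fitted curve at half-maximal effect; cells exposed to compound for 48 h before the viability read; nearly all actives have a fitted effect of over 65% in size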
Summary of the method: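 Concentration-response curves came straight from titrations: 11 points (0.78 nM to 46 µM) for MIPE and several concentrations (0.59 nM to 46 µM) for NPC in primary, 11 points in follow-up. Readout: ATP luminescence at 48 h.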

| Compound | Potency [1] | Potency [2] | Potency [3] | Potency [4] | Potency [5] | Potency [6] | Potency [7] | Potency [8] | Potency [9] |
| --- | --- | --- | --- | --- | --- | --- | --- | --- | --- |
| Cc1cnc(-c2cnc(NCCNc3ccc(C#N)cn3)nc2-c2ccc(Cl)cc2Cl)[nH]1 | inactive | inactive | 11.7 µM (active) | inactive | inactive | 16.5 µM (active) |  |  |  |
| CC(C)(O)c1cc2nc(-c3cnc(N)nc3)nc(N3CCOCC3)c2s1 |  | 1.47 µM (active) | 1.17 µM (active) |  | 0.737 µM (active) |  | 5.26 µM (active) | 0.372 µM (active) | 1.85 µM (active) |
| CCCCOc1c(C(=O)c2c(F)cc(C)cc2F)cnc2n[nH]cc12 |  |  |  |  |  |  |  | 18.7 µM (active) |  |
| Cc1ccc2nc(NC(=O)CSc3nc4c(c(=O)n3-c3ccccc3)SCC4)sc2c1 |  |  | 11.7 µM (active) | 3.29 µM (active) |  | 7.37 µM (active) |  | 14.8 µM (active) | 1.04 µM (active) |
